Measurements taken from PubChem BioAssay.

The compounds below were run against NAD(+) hydrolase SARM1 (Homo sapiens) (UniProt Q6SZW1) (assay: blocking NAD cleavage by SARM1 SAM-TIR – cell lysate, NAD-Glo luminescence (AID 1508614;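 note: higher remaining NAD means stronger inhibition of SARM1 NADase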)). Conditions: SAM-TIR HEK293T lysate NADase, at 1 µM, hits give high values;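 active = compound whose remaining NAD level is above about 45 nM (limit read from the data); inactive = the rest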.
Sequence of NAD(+) hydrolase SARM1 (Homo sapiens) (Q6SZW1 whole entry, looked up): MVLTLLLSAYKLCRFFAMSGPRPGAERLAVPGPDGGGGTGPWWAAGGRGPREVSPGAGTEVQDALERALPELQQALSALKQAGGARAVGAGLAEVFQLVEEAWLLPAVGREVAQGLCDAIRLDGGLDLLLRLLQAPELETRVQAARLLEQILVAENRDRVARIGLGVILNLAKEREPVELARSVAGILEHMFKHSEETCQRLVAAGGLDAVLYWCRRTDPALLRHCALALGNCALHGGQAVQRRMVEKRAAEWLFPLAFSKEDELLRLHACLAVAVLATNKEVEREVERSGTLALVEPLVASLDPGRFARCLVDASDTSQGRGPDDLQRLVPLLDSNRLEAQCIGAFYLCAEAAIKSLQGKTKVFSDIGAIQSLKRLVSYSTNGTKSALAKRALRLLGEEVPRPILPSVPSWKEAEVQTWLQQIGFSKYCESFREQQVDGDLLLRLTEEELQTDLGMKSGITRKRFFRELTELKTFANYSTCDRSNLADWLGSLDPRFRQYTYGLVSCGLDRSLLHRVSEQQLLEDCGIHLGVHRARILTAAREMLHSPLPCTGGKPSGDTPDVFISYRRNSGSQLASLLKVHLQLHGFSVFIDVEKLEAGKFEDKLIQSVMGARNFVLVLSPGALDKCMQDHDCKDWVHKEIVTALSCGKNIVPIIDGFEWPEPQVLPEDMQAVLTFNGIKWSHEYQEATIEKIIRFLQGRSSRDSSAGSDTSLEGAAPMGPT

Remaining NAD, inactive:
CCN(CC)CCOCCOC(=O)C1(c2ccccc2)CCCC1 10 nM
C[N+](C)(C)CCOC(N)=O 12 nM
Cc1nnc(SCC2=C(C(=O)O)N3C(=O)[C@@H](NC(=O)Cn4cnnn4)[C@H]3SC2)s1 10 nM
C[C@]12CCC(=O)C=C1CC[C@@H]1[C@@H]2[C@@H](O)C[C@@]2(C)[C@H]1CC[C@]2(O)C(=O)COP(=O)(O)O 10 nM
Clc1ccc(C(c2ccccc2Cl)C(Cl)Cl)cc1 (stereo not given) 10 nM
COCCCC/C(=N\OCCN)c1ccc(C(F)(F)F)cc1 10 nM
NS(=O)(=O)c1cc2c(cc1Cl)NC(C(Cl)Cl)NS2(=O)=O (stereo not given) 10 nM
C[C@H]1c2cccc(O)c2C(O)=C2C(=O)[C@]3(O)C(O)=C(C(N)=O)C(=O)[C@@H](N(C)C)[C@@H]3[C@@H](O)[C@@H]21 10 nM
Cc1ccccc1OCC(O)CO (stereo not given) 10 nM
CO[C@]12C[C@@H](COC(=O)c3cncc(Br)c3)CN(C)[C@@H]1Cc1cn(C)c3cccc2c13 10 nM
Cc1c(Cl)cccc1Nc1ccccc1C(=O)O 10 nM
Nc1ccc(C(=O)Oc2ccccc2)c(O)c1 10 nM
NC(=O)c1ncn([C@@H]2O[C@H](CO)[C@@H](O)[C@H]2O)n1 10 nM
COC(=O)[C@@H]1[C@H]2C[C@H]3c4[nH]c5ccccc5c4CCN3C[C@@H]2CC[C@@H]1O 10 nM
O=C1C(=O)c2ccccc2C(O)=C1C1CCC(c2ccc(Cl)cc2)CC1 (stereo not given) 10 nM
